From PubChem BioAssay
Rows were chosen to be rich in hits. Some 19% of all compounds tested hit in one or more screens of this group.
KB-V1 MDR tox – kills drug-selected multidrug resistant KB-V1 cells; KB-V1 MDR cells viability, CellTiter-Glo, 72 h; Potency, µM (doses to about 46.1 µM), hits mostly cytotoxic; 400,000 tested, 3.4% active; note: nearly all actives have a fitted effect of over 60% in size
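Compound-treated KB-V1 multidrug-resistant cells, 72 h, 37 degrees C; viability by CellTiter-Glo. Fitted qHTS curves give the values.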
HT1080 IDH1KD tx – toxicity to HT-1080 IDH1 knockdown cells (counter line). Potency, µM (highest dose often 46.1 µM), for inactives: at the highest dose activity, negative = toxicity, actives largely listed as cytotoxic. HT-1080 IDH1 knockdown viability, ATP luminescence, 48 h. AID 686971. 360,000 tested, 2% active;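 note: 0% = DMSO wells and -100% = cell-free medium wells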
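After a 2 h attachment period, IDH1KD HT-1080 cells took pin-transferred compound for 48 h at 37 °C; ATP-based luminescence after 10 min room-temperature reagent incubation reported viability.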
HT1080-NT tox – kills 2HG-producing HT-1080-NT fibrosarcoma cells | HT-1080-NT fibrosarcoma viability, CellTiter-Glo ATP luminescence, 48 h | Potency, µM (top dose mostly 46.1 µM), for the others: at the top dose activity, negative = less viability, hits mostly cytotoxic | 360,000 tested, 1.6% active;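 note: NT is the 2HG producing partner of a matched IDH1 knockdown line; 0% = DMSO-treated cells and -100% = media-only wells without cells; nearly all actives have a fitted effect of over 55% in size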
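Viability by CellTiter-Glo luminescence after 48 h compound exposure at 37C of HT-1080-NT cells (750/well, RPMI, 5% FBS). % activity scaled between DMSO wells and medium-only wells, then curve-fitted and categorized by curve class.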
DT40 TDP1 no CPT – qHTS for Inhibitors of human tyrosyl-DNA phosphodiesterase 1 (TDP1): qHTS in cells in absence of CPT; DT40 Tdp1-/- hTDP1 cells, no CPT, ATP luminescence, 48 h; Potency, µM (series often up to 46.2 µM), for the others: top-dose activity change, negative = growth inhibition, hits mostly inhibitors; 420,000 tested, 15% active; AID 686978, 2013; note: nearly all actives have a fitted effect of over 55% in size
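Compound effects on proliferation are scored in DT40 Tdp1-/-;hTDP1 cells in the absence of CPT. ATP levels (CellTiter-Glo luminescence) are recorded after a ≥48 hr, 37 °C incubation.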
TDP1 cell CPT – growth inhibition of DT40 Tdp1-/-;hTDP1 cells with camptothecin (screen for TDP1 inhibitors). chicken DT40 Tdp1-/-;hTDP1 cells + 20 nM CPT, ATP luminescence, 48 h. 420,000 tested, 12% active. Potency, µM (titrated, usually from 46.2 µM), inactives show at the highest dose activity change, negative = growth inhibition, hits mostly inhibitors; note: nearly all actives have a fitted effect of over 55% in size
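Chicken DT40 Tdp1-/- cells stably complemented with human TDP1 were seeded at 400 cells/well in medium containing 20 nM camptothecin, exposed to pin-transferred compounds, and grown at 37 °C for at least 48 hr. Viability was read as ATP luminescence.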
KB-3-1 cytotox – KB-3-1 parental cell cytotoxicity; KB-3-1 viability, CellTiter-Glo ATP luminescence, 72 h; Potency, µM (top dose mostly 46.1 µM), usual class: cytotoxic; 400,000 tested, 1.4% active; note: nearly all actives have a fitted effect of over 60% in size
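Screening of KB-3-1 cells (DMEM, 10% FBS, phenol-red free) ran from lowest to highest compound concentration; after 72 h at 37 °C viability was read luminescently and curves fitted.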
* = called active by the depositor; i = inactive; u = inconclusive; x = no result shown. Calls come from the whole dose curve; as a rule, active = well fitted curve in the direction sought with a large enough effect; inconclusive = small, poorly fitted or top-dose-only effect, or another doubt; inactive = no such curve, though single readings can be large; an effect the other way counts as inactive or inconclusive. Unless noted, % is set by controls: 0 for no effect and ±100 for the full control effect; potency is the fitted concentration of half-maximal effect.

SMILES	KB-V1 MDR tox	HT1080 IDH1KD tx	HT1080-NT tox	DT40 TDP1 no CPT	TDP1 cell CPT	KB-3-1 cytotox
C#CCN(C[C@@H]1[C@@H](OC(=O)NCc2ccccc2F)[C@@H](OC(=O)NCc2ccccc2F)Cn2c(=O)ccc(=O)n21)S(=O)(=O)c1ccc(C)cc1	i	6.5µM*	6.5µM*	2.6µM*	4.1µM*	15µM*
CCc1ccccc1NCc1nnc2n1CCCCC2	i	x	x	-9%	1%	i
Cc1nc([N+](=O)[O-])c(C(=O)OCc2ccccc2F)n1C	i	-2%	-1%	-12%	9%	i
CCCc1cc(N2CCN(c3ccccc3)CC2)n2cnnc2n1	i	x	x	-77%	u	u
COc1ccc(OC)c(CCNC(=O)CC2(CC3=NS(=O)(=O)c4ccccc4N3)CCCC2)c1	i	-13%	-12%	u	12µM*	i
COC(=O)c1ccccc1NC(=O)c1cn2c3c(ccc(Cl)c3c1=O)OC(C)C2 (centres undefined)	i	x	x	1%	6%	i
CCN(CC(=O)Nc1c(F)cccc1F)C(=O)c1cc([N+](=O)[O-])ccc1N1CCCCC1	i	0%	1%	-24%	-17%	i
CC(C)(C)OC(=O)N(CCc1ccccc1)Cc1ccccc1OCc1ccc(NC(=O)C2CCC2)cc1	u	-24%	-14%	u	u	u
COc1ccc(OCc2nc3c4c(ncn3n2)-c2ccccc2CC42CCCC2)cc1	12µM*	13%	5%	u	u	i
COc1cccc(C(=O)NNC(=O)c2ccccc2)c1	i	6%	0%	7%	-9%	i
CCN(CC)CCn1c2c(c(SCC(=O)Nc3cc(OC)cc(OC)c3)nc1=O)CCC2	i	1%	0%	-30%	-21%	i
O=C(N/N=C/c1ccc[nH]1)c1ccc(COc2cccc3cccnc23)cc1	i	5.2µM*	u	-47%	-16%	2.3µM*
CNc1oc(-c2ccc(OCc3ccccc3)cc2)nc1C#N	23µM*	-12%	-4%	-22%	-27%	i
Cn1ncc(S(=O)(=O)Cc2ccccc2)c(Cl)c1=O	i	-13%	7%	3.3µM*	1.5µM*	i
C#CCOc1ccc(CNC[C@H]2O[C@@H](n3ccc(N)nc3=O)[C@H](O)[C@@H]2O)cc1	i	0%	14%	-21%	15%	i
O=C(COC(=O)c1cc[n+]([O-])cc1)Nc1cccc(Br)c1	u	-2%	-6%	-6%	-11%	i
Cc1ccc(CCNC(=O)CCCn2c(=O)c3ccccc3n(Cc3ccccc3C#N)c2=O)cc1	i	x	x	u	u	i
CCOc1ccc(NC(=O)CN2CCN(c3ccccc3C)CC2)cc1S(=O)(=O)N1CCCC1	4.1µM*	-2%	-2%	u	u	i
CC(C(=O)N1CCCCC1)N(C)CC(=O)Nc1ccc(F)c(F)c1F (centres undefined)	i	9%	2%	5%	-3%	i
COc1ccc([C@H]2C[C@H](n3cc(C4CC4)nn3)[C@@H](O)CN2CC2CCCCC2)cc1	u	u	u	16µM*	u	u
CCn1c(=O)c2cc(C(=O)Nc3ccccc3OC)sc2c2ccccc21	u	2%	12%	21µM*	15µM*	i
CCC(C)Nc1nc(N)c([N+](=O)[O-])c(Nc2ccccc2OC)n1 (centres undefined)	u	21µM*	u	u	u	i
CC(C)(C)NC(=O)CN(C(=O)Cn1nnc(-c2ccc(Cl)cc2)n1)C1CCN(Cc2ccccc2)CC1	i	u	u	21µM*	u	i
CN(CC(=O)NC(=O)NC1CCCCC1)CC(=O)Nc1ccccc1C(F)(F)F	u	0%	6%	u	u	i
O=C(c1cccc(C(=O)N2CCN(c3ccccc3F)CC2)n1)N1CCN(c2ccccc2F)CC1	i	-1%	-4%	u	u	i
SMILES	KB-V1 MDR tox	HT1080 IDH1KD tx	HT1080-NT tox	DT40 TDP1 no CPT	TDP1 cell CPT	KB-3-1 cytotox
c1cncc(CNc2ncnc3ccc(-c4cccnc4)cc23)c1	i	x	x	12µM*	0.0065µM*	i
C/C(=N\NC(N)=S)C1C2C3CC4C5CC(C42)C1C53 (centres undefined)	u	-7%	-24%	10µM*	u	i
COc1ccc(Cn2c(CO)cnc2SCc2cccc(C)c2)cc1	i	x	x	26µM*	u	i
CC/C(O)=C1\C(=O)CCCC1=NCCc1c(C)[nH]c2ccc(C)cc12	i	0%	10%	u	u	i
CSCC(=O)N1CCCC(CNC(=O)c2ccc(-c3ccccc3)cc2)C1 (centres undefined)	i	0%	-10%	23µM*	23µM*	i
CC(C)N1CCN(c2ccc(OCC3COC(Cn4cncn4)(c4ccc(Cl)cc4Cl)O3)cc2)CC1 (centres undefined)	1.2µM*	-1%	-2%	u	u	u
Cc1ccc(/C=C/C(=O)N2CCCC(C)C2)cc1 (centres undefined)	16µM*	10%	17%	u	-7%	i
COc1ccc(-n2c(CCC(=O)O)ccc2-c2ccccc2)cc1	i	0%	-6%	-11%	-2%	i
CC1CN(C(=O)CCC(=O)NCc2cccs2)c2ccccc2O1 (centres undefined)	i	x	x	4%	2%	i
O=c1[nH]c(=S)[nH]c2n[nH]nc12	i	x	x	4%	12%	i
COc1cc(C(=O)N/N=C(\c2ccccc2)c2ccccn2)cc(OC)c1OC	i	u	u	2.6µM*	2.6µM*	u
COc1ccc(C(=O)c2c(-c3ccsc3)oc3ccc(-c4ccc(OC)cc4)cc23)cc1	i	14%	15%	u	-21%	i
Cc1ccc(CN2CCSc3ccc(C(=O)NCc4ccccn4)cc32)cc1	i	-16%	0%	-16%	u	i
O=C(CC(C(=O)O)n1ccnc1)c1ccc(Cl)cc1 (centres undefined)	i	x	x	7.1µM*	7.1µM*	i
Cc1oc(-c2cccs2)nc1CN1CCC(c2ccccc2)CC1	i	-5%	-5%	3%	-18%	i
COc1ccc(NC(=O)CSCC(=O)N2CCN(c3cccc(C(F)(F)F)c3)CC2)cc1	i	-1%	-4%	15µM*	u	i
CCOc1c([N+](=O)[O-])cc2c(C)c(C(=O)N3CCN(C)CC3)oc2c1OCC	i	5%	-17%	16µM*	17%	i
CN(CC(=O)Nc1cccc(F)c1)CC(=O)N1CCCCC1	i	2%	3%	6%	0%	i
